“And” between values parts separate entries of the source, which are not always exact repeats. Equal values may be shown once. In all, about 260,000 compounds went through this assay and about 1,500 (0.58%) were called active. Not shown: some 5% with an inconclusive outcome. These entries were drawn from the full list. Potency and affinity values are given separately. A number with no mark means an inactive call.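 The calls were made as follows: active = inhibition above a set limit at one or more doses, reproduced on every date tested; inconclusive = results disagree between test dates, or hit never tested in dose response; inactive = the rest.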
molecular target: Virion infectivity factor (Human immunodeficiency virus type 1 group M subtype B (isolate BH10)) + Virion infectivity factor (Human immunodeficiency virus type 1 group M subtype B (isolate BRU/LAI)) + Virion infectivity factor (Human immunodeficiency virus type 1 group M subtype B (isolate PCV12)) + Virion infectivity factor (Human immunodeficiency virus type 1 group M subtype B (isolate HXB2)) + DNA dC->dU-editing enzyme APOBEC-3G (Homo sapiens) (UniProt P69720+P69721+P69722+P69723+Q9HC16); assay: HIV-1 Vif–A3G interaction blockers – biochemical, TR-FRET, GST-Vif 1-94, biotin-A3G peptide, dose response retest, primary screen (AID 1117319); settings: TR-FRET GST-Vif / biotin-A3G peptide binding; active compounds read high;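 also: Vif residues 1-94 fused to GST binding biotinylated APOBEC3G peptide 110-148; 0% = full assay without inhibitor and 100% = GST in place of GST-Vif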

Row | Structure (SMILES) | inhibition
1 | CS(=O)(=O)N1CCCC(C(=O)NCCN2CCC(Cc3ccccc3)CC2)C1 (stereo unspecified) | -4.71%
2 | CS(=O)(=O)N1CCCC(C(=O)NCCCN2CCN(Cc3ccccc3)CC2)C1 (stereo unspecified) | 8.72%
3 | COc1ccccc1/C=C/C(=O)OCC(=O)Nc1ccccc1Sc1ccccc1 | -5.26%
4 | Cc1cc(C(=O)N(C)Cc2c(F)cccc2Cl)c2ccccc2n1 | -2.57%
5 | Cc1ccc(S(=O)(=O)CCC(=O)OCc2cc(C)ccc2C)cc1 | 4.12%
6 | CCn1c(C)cc(C(=O)CSc2nnc(-c3ccco3)o2)c1C | 6.55%
7 | Cc1cc(C(=O)CSc2ncccn2)c(C)n1Cc1ccco1 | -2.83%
8 | COc1cccc(/C=C/C(=O)OCC(=O)Nc2cc(S(=O)(=O)N3CCOCC3)ccc2C)c1 | -9.36%
9 | CCN(CC(=O)NCc1cccs1)C(=O)c1ccc(S(=O)(=O)Nc2ccccc2Cl)cc1 | 1.56%
10 | CC(=O)Nc1cccc(NC(=O)COc2ccccc2C)c1 | -7.35%
11 | Cc1noc(C)c1COc1cccc(C(=O)N(C)Cc2cccs2)c1 | -1.46%
12 | CC1(C)CC(=O)C(N=Nc2ccc(OC(F)F)cc2)=C(O)C1 | 12.4%
13 | COc1ccc2c(c1O)C(=O)c1ccccc1C2=O | 23.1%
14 | Cc1cccc(NC(=O)c2ccc(C)c(S(=O)(=O)N3CCCCC3)c2)n1 | 2.93%
15 | Cc1ccccc1NC(=O)COC(=O)c1cc(=O)c2ccccc2o1 | -5.37%
16 | COc1ccc(/C=N/N=C/c2ccc(OC)c(O)c2)cc1O | -4.01%
17 | NC(N)=N/N=C/c1ccc(OCc2ccccc2)cc1 | -2.74%
18 | Oc1ccc(/C=N/N=C/c2ccc(O)cc2)cc1 | 4.98%
19 | O=Cc1ccc(O)c(O)c1 | 0.2%
20 | Oc1ccc(/C=N/N(c2ccccc2)c2ccccc2)cc1O | 26.2%
21 | CC(=O)Nc1ccc(N=Cc2ccc(OCc3ccccc3)cc2)cc1 | 21.2%
22 | Cc1nc(SC(C)C(=O)c2c(N)n(C)c(=O)n(C)c2=O)c2c(C)c(C)sc2n1 (stereo unspecified) | -0.67%
23 | CCOc1ccc(NC(=O)C(C)Sc2nnnn2C)cc1 (stereo unspecified) | 0.56%
24 | COc1cccc(NC(=O)CN(C)C(=O)CN2C(=O)NC(C)(c3ccc4ccccc4c3)C2=O)c1 (stereo unspecified) | 9.34%
25 | Cc1ccc(C)c(NS(=O)(=O)c2ccc(OCC(=O)N3CCCC3)cc2)c1 | 1.52%
26 | CS(=O)(=O)c1ccc(C(=O)OCC(=O)NC(=O)Cc2ccccc2)cc1 | -0.73%

Row | Structure (SMILES) | inhibition
27 | COc1ccc(-n2c(SCC(C)=O)nc3sc(C)c(C)c3c2=O)cc1 | -12.1%
28 | CC(C)(C)c1c(Cl)c(O)c(-c2ccccc2)c(=O)n1-c1ccccc1 | 11.4%
29 | CCN(c1ccccc1)S(=O)(=O)c1ccc2c(c1)N(C(C)=O)CCS2 | -1.04%
30 | COc1ccccc1-c1nn(-c2ccccc2)cc1C(=O)NCC(c1ccco1)N1CCCC1 (stereo unspecified) | 1.07%
31 | CCOC(=O)N1CCN(S(=O)(=O)c2ccc(OC)c(Cl)c2Cl)CC1 | 3.84%
32 | Fc1ccc2c(c1)c1n[nH]c(=S)nc1n2CCc1ccccc1 | 0.89%
33 | O=C(Nc1ccc2c(c1)C(=O)c1ccccc1-2)c1ccccc1 | 4.11%
34 | O=C1C=C(Nc2ccccc2)C(=O)c2ccccc21 | 1.37%
35 | NC(Cc1ccc2nonc2c1)C(=O)O (stereo unspecified) | 17.1%
36 | CC(C)C(=O)NN(C(=O)c1ccccc1)c1ccccc1 | -2.08%
37 | O=C(c1ccccc1)N(Nc1ccccc1)c1ccccc1 | 11.5%
38 | COc1ccc2cc(C#N)c(Nc3cccc(F)c3)nc2c1 | -0.27%
39 | S=c1[nH]nc(NC2CCCCC2)s1 | 2.41%
40 | CCOc1cc(C2Nc3ccccc3C(=O)N2c2ccccc2)ccc1O (stereo unspecified) | 24.7%
41 | COc1cc(C2Nc3ccccc3C(=O)N2c2ccccc2OC)ccc1O (stereo unspecified) | -3.51%
42 | CCCCOC(=O)c1cccc(NC(=O)CCC(=O)O)c1 | -3.12%
43 | NC(=O)c1ncc(C(F)(F)F)cc1Oc1cccnc1 | -3.05%
44 | CCN(C(=O)COC(=O)CNC(=O)c1ccc2ccccc2c1)C1CCS(=O)(=O)C1 (stereo unspecified) | 11.8%
45 | CCc1ccc(NC(=O)C2CCN(S(C)(=O)=O)CC2)cc1 | -4.22%
46 | Cc1ccc(NC(=O)C2CC3CCC2C3)c(Br)c1 (stereo unspecified) | -0.68%
47 | COc1ccc(NC(=O)C(NC(C)=O)C(=O)NCc2ccccc2OC)cc1 (stereo unspecified) | 19.8%
48 | Oc1cccc2cc3cccc(O)c3c(O)c12 | -5.93%
49 | COc1cc2cccc(OC)c(=O)c2c(O)c1OC | 4.6%
50 | CCOC(=O)c1sc(NC(=O)Nc2ccc(F)cc2)nc1C | 24.7%
51 | Nc1ccc(N2CCCCC2)c(Cl)c1 | 19.8%
52 | Clc1ccccc1CN1CCN(c2ncccn2)CC1 | -5.95%

Row | Structure (SMILES) | inhibition
53 | CC1CCC2(CC1)NC(=O)N(CC(=O)NCc1ccc(Cl)cc1)C2=O (stereo unspecified) | -14%
54 | O=C(CNC(=O)c1ccc(Br)cc1)N/N=C/c1ccc[nH]1 | -7.5%
55 | Cc1nc2ccccc2n1CC(=O)c1ccccc1 | 6.29%
56 | Cc1nc2ccccc2c(-c2ccccc2)c1CC(=O)O | -8.12%
57 | CCOC(=O)c1cnc2c(cnn2C)c1Cl | 6.51%
58 | COc1cc(OC)c2c(c1)OC(c1ccc(OC)c(OC)c1)C(O)C2=O (stereo unspecified) | 5.17%
59 | COc1cc(OC)c(-c2oc3ccccc3c(=O)c2O)c(OC)c1 | 4.4%
60 | COc1ccc(C(=O)OCCN=C2NS(=O)(=O)c3ccccc32)cc1OC | 0.81%
61 | CC12CCCc3c(O)cc(=O)n(c31)-c1ccccc12 (stereo unspecified) | 0.05%
62 | O=C(NN1C(=O)/C(=C/c2cccs2)SC1=S)c1ccncc1 | -1.89%
63 | COc1cc(/C=C2\SC(=S)N(NC(=O)c3ccccc3O)C2=O)ccc1O | 5.15%
64 | O=C1/C(=C/c2cccs2)SC(=S)N1NS(=O)(=O)c1ccccc1 | -2.36%
65 | O=C(NN1C(=O)/C(=C/C=C/c2ccccc2)SC1=S)c1ccncc1 | 10.1%
66 | CC(/C=C1\SC(=S)N(NS(=O)(=O)c2ccccc2)C1=O)=C\c1ccccc1 | -6.38%
67 | Cn1cccc1/C=C1\SC(=S)N(NC(=O)c2ccccc2O)C1=O | 27.8%
68 | Cc1c(C(=O)NCc2ccccn2)sc2nc(-c3ccc(F)cc3)cn12 | 0.67%
69 | Cc1ccc(NC(=O)CC2C(=O)NC3CCCCC3N2C(=O)c2ccc(F)cc2)cc1C (stereo unspecified) | 1.01% and 26.2%
70 | Cc1nn(Cc2cccc(Oc3ccccc3)c2)c(C)c1NC(=O)NC12CC3CC(CC(C3)C1)C2 | -5.96%
71 | Clc1ccc(CSc2cc3c(nn2)-c2ccccc2CC3)cc1Cl | -6.32%
72 | CC1(C(=O)OCC(=O)Nc2ccccc2Cl)CC1(Cl)Cl (stereo unspecified) | -10.2%
73 | Cc1c(Cl)ccc(S(=O)(=O)NCCN2CCOCC2)c1Cl | 6.83%
74 | O=CN1CCN(C2CC(=O)N(c3ccc(Br)cc3)C2=O)CC1 (stereo unspecified) | 22.2%
75 | Cc1ccc(Oc2ccccc2/C=C/C(=O)O)cc1 | 7.01%
76 | CC(C)(C)C1CCc2onc(C(=O)Nc3ccc(F)cc3F)c2C1 (stereo unspecified) | 2.83%
77 | CC(=O)c1ccc(NC(=O)c2noc3c2CCC3)cc1 | -4.79%
78 | COc1cc(NC(=O)c2noc3c2CCCC3)c(OC)cc1Cl | 11.1%

Row | Structure (SMILES) | inhibition
79 | Cc1ccc(NC(=O)c2noc3c2CCC3)cc1C | -3.45%
80 | COc1ccc(Cl)cc1NC(=O)c1noc2c1CCCC2 | -11.1%
81 | O=C(Nc1ccccc1C(=O)N1CCOCC1)c1noc2c1CCCC2 | -4.02%
82 | COC(=O)c1ccccc1NC(=O)c1noc2c1CC(C(C)(C)C)CC2 (stereo unspecified) | -0.63%
83 | COC(=O)c1ccccc1NC(=O)c1noc2c1CCCC2 | 3.34%
84 | CCS(=O)(=O)c1ccc(-c2csc(-c3ccc(Cl)cc3)n2)c(Cl)c1Cl | 2.97%
85 | CN(CCCNC(=O)CCCOc1cc(=O)n(C)c2ccccc12)Cc1ccccc1 | 4.88%
86 | CN(C)C(CNC(=O)c1cccc(S(=O)(=O)NCc2ccccc2)c1)c1ccco1 (stereo unspecified) | 0.14%
87 | O=C(CC1SC(N2CCCC2)=NC1=O)Nc1ccc(C(=O)NCc2ccc(F)cc2)cc1 (stereo unspecified) | 4.94%
88 | COc1cc(OC)cc(-n2nnnc2SCC(=O)NCc2cccs2)c1 | 6.88%
89 | O=C(O)CCCCCNS(=O)(=O)/C=C/c1ccccc1 | 1.37%
90 | CCN(CC(=O)Nc1ccc(NC(C)=O)cc1)C(=O)/C=C/c1c(C)nn(-c2ccc(F)cc2)c1Cl | 0.81%
91 | COC(=O)c1ccccc1NC(=S)NC(=O)C1CC1 | 0.95%
92 | COC(=O)c1ccccc1NC(=S)NC(=O)C1CCCCC1 | -4.52%
93 | COc1cc(NCCCCC(C)N)c2nccc(C)c2c1 (stereo unspecified) | 9.33%
94 | COc1cc(NCc2ccccc2O)c2ncccc2c1 | 3.48%
95 | CCOC(=O)c1ccc(Oc2nc(N(C)C)nc(N3CCOCC3)n2)cc1 | -15.9%
96 | CN1CCN(c2nnc(-c3ccc(Cl)cc3)c3ccccc23)CC1 | 3.71%
97 | Cc1ccc(C)c(/C=N/n2cc(-c3ccccc3)[nH]c2=S)c1 | -9.36%
98 | Cc1ccc(-c2cc(-c3ccc(C)o3)nc(N)c2C#N)cc1 | 27.2%
99 | Cc1ccc(-c2cc(-c3ccc(F)cc3)c(C#N)c(N)n2)o1 | 18.2%
100 | Cc1cc(-c2ccc(Cl)cc2)c(C#N)c(N)n1 | -1.08%
101 | Cc1ccc(-c2cc(-c3ccc(Cl)cc3)c(C#N)c(N)n2)o1 | 24.5%

Source: PubChem BioAssay AID1117319 (Southern Research Institute, 2015)
